# Publication PMC7862700, “An all-to-all approach to the identification of sequence-specific readers for epigenetic DNA modifications on cytosine”
# How the values were obtained:
# Assay in all cases: DAPPL (digital affinity profiling via proximity ligation, sequencing); 10 mM Tris-HCl pH 7.5, 50 mM NaCl, 1 mM DTT, 4% glycerol, room temperature, 30 min; GST-TFs on glutathione beads, 16-mer random dsDNA library, 0.1% formaldehyde crosslink after washing; high values mean tight binding
# FEV = biological target: T1, FEV (Homo sapiens, UniProt Q99581 1-238); settings: protein: recombinant; tags: N-terminal GST; dsDNA, one strand shown
# T1 sequence: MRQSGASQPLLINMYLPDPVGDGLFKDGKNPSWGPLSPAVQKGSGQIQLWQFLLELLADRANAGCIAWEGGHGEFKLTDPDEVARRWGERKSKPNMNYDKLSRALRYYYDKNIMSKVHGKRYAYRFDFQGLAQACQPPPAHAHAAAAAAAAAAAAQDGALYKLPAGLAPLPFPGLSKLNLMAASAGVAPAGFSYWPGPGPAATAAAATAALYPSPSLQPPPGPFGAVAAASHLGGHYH
# In short: (§1)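 Each value of binding signal is a hexamer's read frequency for a factor divided by the same hexamer's frequency in the tag-only sample. Barcoded, bead-captured GST fusions of human transcription factors made in yeast were pooled with that sample and incubated with 200 nmole of a random double-stranded 16-mer DNA library in Tris/NaCl/DTT/glycerol buffer at room temperature for 30 min. Washing, 0.1% formaldehyde crosslinking, proximity ligation, PCR and Illumina NextSeq500 sequencing followed.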
# ETV5 = ETV5 (Homo sapiens, UniProt P41161 1-510); settings: protein: recombinant; tags: N-terminal GST; dsDNA, one strand shown
# In short: as §1
# HSF1 = HSF1 (Homo sapiens, UniProt Q00613 1-529); settings: protein: recombinant; tags: N-terminal GST; chain copies: 3; dsDNA, one strand shown
# In short: as §1
# SPIC = biological target: T2, SPIC (Homo sapiens, UniProt Q8N5J4 1-248); settings: protein: recombinant; tags: N-terminal GST; dsDNA, one strand shown
# T2 sequence: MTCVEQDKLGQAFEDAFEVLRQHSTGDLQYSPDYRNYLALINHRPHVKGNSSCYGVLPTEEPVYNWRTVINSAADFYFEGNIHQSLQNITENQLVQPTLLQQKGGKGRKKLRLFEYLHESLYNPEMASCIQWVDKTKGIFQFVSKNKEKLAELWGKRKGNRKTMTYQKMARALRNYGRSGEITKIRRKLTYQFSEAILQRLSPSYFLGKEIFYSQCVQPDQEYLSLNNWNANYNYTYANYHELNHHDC
# In short: as §1
# ELF4 = ELF4 (Homo sapiens, UniProt Q99607 1-663); settings: protein: recombinant; tags: N-terminal GST; dsDNA, one strand shown
# In short: as §1
# ELK4 = biological target: T3, ELK4 (Homo sapiens, UniProt P28324-2 1-405); settings: protein: recombinant; tags: N-terminal GST; dsDNA, one strand shown
# T3 sequence: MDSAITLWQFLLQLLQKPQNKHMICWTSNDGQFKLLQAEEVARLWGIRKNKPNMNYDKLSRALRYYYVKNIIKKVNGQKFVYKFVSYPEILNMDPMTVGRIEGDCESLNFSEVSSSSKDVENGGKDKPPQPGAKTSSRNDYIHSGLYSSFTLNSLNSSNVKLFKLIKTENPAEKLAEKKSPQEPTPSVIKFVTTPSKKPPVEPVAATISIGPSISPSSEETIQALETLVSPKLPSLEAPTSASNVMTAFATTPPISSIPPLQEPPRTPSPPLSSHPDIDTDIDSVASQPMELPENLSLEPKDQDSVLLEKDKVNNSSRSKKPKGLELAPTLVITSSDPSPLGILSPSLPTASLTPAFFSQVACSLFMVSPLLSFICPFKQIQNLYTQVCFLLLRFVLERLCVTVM
# In short: as §1
# ETV2 = biological target: T4, ETV2 (Homo sapiens, UniProt O00321 1-342); settings: protein: recombinant; tags: N-terminal GST; dsDNA, one strand shown
# T4 sequence: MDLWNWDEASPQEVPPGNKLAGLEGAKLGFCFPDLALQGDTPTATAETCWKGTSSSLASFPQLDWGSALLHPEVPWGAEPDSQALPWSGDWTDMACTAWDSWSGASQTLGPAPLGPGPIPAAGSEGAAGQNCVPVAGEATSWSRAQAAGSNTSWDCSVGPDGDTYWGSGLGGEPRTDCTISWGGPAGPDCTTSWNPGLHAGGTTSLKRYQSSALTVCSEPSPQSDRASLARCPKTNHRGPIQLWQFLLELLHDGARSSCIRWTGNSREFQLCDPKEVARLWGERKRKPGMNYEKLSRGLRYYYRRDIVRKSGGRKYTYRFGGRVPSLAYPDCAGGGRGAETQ
# In short: as §1
# ELF3 = biological target: T5, ELF3 (Homo sapiens, UniProt P78545 1-371); settings: protein: recombinant; tags: N-terminal GST; dsDNA, one strand shown
# T5 sequence: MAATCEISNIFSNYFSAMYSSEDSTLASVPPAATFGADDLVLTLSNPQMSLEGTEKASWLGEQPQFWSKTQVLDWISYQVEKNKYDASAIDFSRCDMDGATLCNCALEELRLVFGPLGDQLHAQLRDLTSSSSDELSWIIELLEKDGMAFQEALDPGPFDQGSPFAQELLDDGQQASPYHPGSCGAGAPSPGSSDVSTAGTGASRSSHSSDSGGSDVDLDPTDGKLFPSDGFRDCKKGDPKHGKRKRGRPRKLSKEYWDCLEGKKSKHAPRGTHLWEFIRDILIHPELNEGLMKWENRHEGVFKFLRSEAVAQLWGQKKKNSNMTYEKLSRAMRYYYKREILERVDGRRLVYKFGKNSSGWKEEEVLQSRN
# In short: as §1
# CRX = CRX (Homo sapiens, UniProt O43186 1-299); settings: protein: recombinant; tags: N-terminal GST; dsDNA, one strand shown
# In short: as §1
# ETV1 = ETV1 (Homo sapiens, UniProt P50549 1-477); settings: protein: recombinant; tags: N-terminal GST; dsDNA, one strand shown
# In short: as §1
# ERF = biological target: T6, ERF (Homo sapiens, UniProt P50548 1-548); settings: protein: recombinant; tags: N-terminal GST; dsDNA, one strand shown
# T6 sequence: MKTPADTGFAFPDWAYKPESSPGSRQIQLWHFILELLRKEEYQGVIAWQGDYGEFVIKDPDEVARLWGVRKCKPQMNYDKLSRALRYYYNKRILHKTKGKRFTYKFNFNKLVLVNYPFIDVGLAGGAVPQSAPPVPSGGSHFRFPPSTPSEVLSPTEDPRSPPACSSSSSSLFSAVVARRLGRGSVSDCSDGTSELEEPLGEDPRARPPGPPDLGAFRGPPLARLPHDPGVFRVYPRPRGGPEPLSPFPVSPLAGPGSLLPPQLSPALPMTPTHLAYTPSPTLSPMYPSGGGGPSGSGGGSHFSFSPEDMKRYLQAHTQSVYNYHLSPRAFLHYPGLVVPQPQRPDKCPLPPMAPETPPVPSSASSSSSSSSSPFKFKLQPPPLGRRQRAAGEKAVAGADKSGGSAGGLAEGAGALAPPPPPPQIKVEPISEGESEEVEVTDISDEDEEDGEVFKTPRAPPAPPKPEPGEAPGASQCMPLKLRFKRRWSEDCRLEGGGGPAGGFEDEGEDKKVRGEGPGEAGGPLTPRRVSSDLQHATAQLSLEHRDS
# In short: as §1
# ETV3L = biological target: T7, ETV3L (Homo sapiens, UniProt Q6ZN32 1-361); settings: protein: recombinant; tags: N-terminal GST; dsDNA, one strand shown
# T7 sequence: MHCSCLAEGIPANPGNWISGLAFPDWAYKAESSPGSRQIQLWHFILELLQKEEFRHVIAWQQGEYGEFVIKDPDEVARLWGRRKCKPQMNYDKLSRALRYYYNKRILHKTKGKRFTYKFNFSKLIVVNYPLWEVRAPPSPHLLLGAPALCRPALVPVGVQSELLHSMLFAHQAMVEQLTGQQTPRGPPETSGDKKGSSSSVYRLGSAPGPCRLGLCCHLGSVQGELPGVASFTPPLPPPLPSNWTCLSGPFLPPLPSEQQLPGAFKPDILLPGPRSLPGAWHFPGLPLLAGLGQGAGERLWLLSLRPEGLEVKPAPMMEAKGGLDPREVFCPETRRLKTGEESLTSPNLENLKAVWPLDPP
# In short: as §1
# ETS2 = biological target: T8, ETS2 (Homo sapiens, UniProt P15036 1-469); settings: protein: recombinant; tags: N-terminal GST; dsDNA, one strand shown
# T8 sequence: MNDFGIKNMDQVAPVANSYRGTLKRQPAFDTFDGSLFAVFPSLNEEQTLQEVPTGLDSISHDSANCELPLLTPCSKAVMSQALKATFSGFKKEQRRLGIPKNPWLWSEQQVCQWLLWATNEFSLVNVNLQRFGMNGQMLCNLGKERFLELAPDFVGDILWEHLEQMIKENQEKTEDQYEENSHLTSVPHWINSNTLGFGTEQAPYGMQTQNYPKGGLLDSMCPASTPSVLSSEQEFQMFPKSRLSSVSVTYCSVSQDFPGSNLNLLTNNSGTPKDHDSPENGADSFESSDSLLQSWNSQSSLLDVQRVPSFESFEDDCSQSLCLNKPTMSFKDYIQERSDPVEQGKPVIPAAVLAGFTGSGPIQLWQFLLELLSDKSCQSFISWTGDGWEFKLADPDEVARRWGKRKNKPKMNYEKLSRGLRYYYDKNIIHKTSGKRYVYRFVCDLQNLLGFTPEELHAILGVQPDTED
# In short: as §1
# SPDEF = biological target: T9, SPDEF (Homo sapiens, UniProt O95238 1-335); settings: protein: recombinant; tags: N-terminal GST; dsDNA, one strand shown
# T9 sequence: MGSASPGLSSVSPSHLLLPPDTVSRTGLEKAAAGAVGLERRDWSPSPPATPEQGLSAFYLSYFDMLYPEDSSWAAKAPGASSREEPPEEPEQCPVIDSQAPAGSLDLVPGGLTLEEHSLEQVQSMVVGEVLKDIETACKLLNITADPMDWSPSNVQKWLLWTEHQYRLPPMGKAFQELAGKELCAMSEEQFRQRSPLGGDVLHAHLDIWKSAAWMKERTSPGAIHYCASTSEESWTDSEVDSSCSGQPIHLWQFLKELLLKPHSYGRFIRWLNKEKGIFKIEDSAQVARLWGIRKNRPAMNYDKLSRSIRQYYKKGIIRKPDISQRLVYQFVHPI
# In short: as §1
# ETV7 = biological target: T10, ETV7 (Homo sapiens, UniProt Q9Y603 1-341); settings: protein: recombinant; tags: N-terminal GST; dsDNA, one strand shown
# T10 sequence: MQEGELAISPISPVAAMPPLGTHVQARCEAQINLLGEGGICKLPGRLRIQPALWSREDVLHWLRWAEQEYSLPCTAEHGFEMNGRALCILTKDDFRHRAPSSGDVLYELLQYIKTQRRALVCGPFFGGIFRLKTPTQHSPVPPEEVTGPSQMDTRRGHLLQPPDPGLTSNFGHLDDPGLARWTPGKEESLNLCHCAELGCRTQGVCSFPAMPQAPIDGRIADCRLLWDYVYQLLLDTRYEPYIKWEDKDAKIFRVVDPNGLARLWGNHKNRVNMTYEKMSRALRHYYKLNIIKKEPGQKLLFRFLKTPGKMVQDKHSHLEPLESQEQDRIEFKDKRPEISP
# In short: as §1
# ELF5 = biological target: T11, ELF5 (Homo sapiens, UniProt Q9UKW6-2 1-255); settings: protein: recombinant; tags: N-terminal GST; dsDNA, one strand shown
# T11 sequence: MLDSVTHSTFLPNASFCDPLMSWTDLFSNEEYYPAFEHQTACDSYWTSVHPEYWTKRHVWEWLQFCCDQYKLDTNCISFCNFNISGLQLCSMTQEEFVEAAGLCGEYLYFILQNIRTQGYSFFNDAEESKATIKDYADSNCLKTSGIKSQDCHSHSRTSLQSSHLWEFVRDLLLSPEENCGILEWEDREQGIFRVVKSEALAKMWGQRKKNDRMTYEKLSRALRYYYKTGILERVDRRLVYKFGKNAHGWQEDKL
# In short: as §1
# ETV3 = biological target: T12, ETV3 (Homo sapiens, UniProt P41162-2 1-143); settings: protein: recombinant; tags: N-terminal GST; dsDNA, one strand shown
# T12 sequence: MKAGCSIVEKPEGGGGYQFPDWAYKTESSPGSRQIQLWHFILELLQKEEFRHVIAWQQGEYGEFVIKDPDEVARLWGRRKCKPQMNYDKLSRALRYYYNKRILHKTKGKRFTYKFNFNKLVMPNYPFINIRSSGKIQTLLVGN
# In short: as §1
# ETV6 = ETV6 (Homo sapiens, UniProt P41212 1-452); settings: protein: recombinant; tags: N-terminal GST; dsDNA, one strand shown
# In short: as §1
# Sequence of ELF4 (Q99607 whole entry): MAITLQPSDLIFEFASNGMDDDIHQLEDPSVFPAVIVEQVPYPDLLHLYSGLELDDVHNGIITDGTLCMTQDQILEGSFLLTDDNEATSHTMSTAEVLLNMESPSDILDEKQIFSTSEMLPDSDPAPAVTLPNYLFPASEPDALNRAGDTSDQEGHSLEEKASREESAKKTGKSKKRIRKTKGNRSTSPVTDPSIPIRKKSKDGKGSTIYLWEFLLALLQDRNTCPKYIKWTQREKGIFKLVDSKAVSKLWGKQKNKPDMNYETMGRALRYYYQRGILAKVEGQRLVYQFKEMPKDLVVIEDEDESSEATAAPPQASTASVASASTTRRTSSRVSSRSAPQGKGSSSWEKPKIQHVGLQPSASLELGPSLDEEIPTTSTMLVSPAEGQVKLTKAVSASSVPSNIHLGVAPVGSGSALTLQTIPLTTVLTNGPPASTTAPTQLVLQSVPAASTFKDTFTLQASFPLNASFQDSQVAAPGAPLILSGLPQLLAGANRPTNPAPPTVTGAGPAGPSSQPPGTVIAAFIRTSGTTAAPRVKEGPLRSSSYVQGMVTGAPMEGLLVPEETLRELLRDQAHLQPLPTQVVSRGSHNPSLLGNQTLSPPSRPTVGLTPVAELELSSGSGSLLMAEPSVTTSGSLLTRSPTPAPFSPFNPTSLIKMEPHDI
# Sequence of ETV6 (P41212 whole entry): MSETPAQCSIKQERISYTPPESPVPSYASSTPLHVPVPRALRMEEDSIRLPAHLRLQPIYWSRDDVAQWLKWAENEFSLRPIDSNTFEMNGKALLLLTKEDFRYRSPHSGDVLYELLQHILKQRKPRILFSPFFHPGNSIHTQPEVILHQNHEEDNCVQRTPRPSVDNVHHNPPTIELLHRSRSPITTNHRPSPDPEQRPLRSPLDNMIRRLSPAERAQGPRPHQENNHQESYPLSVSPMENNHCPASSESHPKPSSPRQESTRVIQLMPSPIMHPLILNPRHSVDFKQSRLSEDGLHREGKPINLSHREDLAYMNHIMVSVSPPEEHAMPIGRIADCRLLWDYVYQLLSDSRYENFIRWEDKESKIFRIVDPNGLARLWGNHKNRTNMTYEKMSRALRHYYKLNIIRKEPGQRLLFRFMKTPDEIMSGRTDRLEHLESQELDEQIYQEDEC
# Sequence of ETV5 (P41161 whole entry): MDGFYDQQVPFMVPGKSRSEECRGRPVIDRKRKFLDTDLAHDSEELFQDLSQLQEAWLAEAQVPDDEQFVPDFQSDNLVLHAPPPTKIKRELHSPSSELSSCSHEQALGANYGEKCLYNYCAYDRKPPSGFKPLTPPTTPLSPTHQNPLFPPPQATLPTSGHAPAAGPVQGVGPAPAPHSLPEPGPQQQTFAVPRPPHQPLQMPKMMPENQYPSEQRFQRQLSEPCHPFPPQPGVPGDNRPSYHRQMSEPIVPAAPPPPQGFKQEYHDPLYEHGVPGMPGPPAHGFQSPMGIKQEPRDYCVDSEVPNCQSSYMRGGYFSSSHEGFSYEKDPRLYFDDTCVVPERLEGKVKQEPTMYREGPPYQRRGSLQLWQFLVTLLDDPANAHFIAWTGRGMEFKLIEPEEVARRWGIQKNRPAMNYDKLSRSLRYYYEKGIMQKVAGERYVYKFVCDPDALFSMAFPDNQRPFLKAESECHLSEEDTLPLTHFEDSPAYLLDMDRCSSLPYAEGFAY
# Sequence of ETV1 (P50549 whole entry): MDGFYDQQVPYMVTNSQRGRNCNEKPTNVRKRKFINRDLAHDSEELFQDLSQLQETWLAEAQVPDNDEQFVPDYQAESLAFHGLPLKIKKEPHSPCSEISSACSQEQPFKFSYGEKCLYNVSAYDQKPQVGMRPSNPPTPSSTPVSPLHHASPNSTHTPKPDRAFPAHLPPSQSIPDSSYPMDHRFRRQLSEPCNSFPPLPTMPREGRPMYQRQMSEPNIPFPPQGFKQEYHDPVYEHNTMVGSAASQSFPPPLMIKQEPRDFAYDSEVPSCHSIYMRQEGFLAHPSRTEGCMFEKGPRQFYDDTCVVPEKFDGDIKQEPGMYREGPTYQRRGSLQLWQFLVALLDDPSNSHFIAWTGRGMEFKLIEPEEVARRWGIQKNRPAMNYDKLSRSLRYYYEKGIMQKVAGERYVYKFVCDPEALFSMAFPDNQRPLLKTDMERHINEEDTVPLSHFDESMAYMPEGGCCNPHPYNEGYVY
# Sequence of CRX (O43186 whole entry): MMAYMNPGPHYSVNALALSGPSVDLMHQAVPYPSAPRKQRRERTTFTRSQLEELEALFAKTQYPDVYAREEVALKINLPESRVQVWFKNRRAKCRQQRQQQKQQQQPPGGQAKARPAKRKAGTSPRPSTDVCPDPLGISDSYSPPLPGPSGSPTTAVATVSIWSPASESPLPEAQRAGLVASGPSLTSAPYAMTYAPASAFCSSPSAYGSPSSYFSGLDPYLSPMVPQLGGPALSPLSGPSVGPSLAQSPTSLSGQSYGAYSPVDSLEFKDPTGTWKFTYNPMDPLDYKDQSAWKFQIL
# Sequence of HSF1 (Q00613 whole entry): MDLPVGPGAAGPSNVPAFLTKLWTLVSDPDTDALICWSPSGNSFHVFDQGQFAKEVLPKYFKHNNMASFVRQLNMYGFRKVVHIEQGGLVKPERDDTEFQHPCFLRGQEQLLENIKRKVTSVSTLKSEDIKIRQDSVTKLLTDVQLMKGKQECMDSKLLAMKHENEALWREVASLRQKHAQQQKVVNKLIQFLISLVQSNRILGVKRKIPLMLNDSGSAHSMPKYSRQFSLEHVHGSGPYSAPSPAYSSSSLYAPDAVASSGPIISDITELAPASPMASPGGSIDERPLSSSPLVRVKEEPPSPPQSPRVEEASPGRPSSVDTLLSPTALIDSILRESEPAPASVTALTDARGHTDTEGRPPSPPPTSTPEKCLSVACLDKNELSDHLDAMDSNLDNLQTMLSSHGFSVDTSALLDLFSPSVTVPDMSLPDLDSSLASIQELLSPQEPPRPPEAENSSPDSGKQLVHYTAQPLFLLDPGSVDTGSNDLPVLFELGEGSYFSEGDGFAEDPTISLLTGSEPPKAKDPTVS
sequence,measurement,setting,value
CTTTTG,binding signal,FEV,"1.3 fold enrichment (6-mer frequency, TF over GST control)"
same,binding signal,ETV5,"1.38 fold enrichment (6-mer frequency, TF over GST control)"
same,binding signal,HSF1,"1.36 fold enrichment (6-mer frequency, TF over GST control)"
same,binding signal,SPIC,"1.36 fold enrichment (6-mer frequency, TF over GST control)"
same,binding signal,ELF4,"1.42 fold enrichment (6-mer frequency, TF over GST control)"
same,binding signal,ELK4,"1.35 fold enrichment (6-mer frequency, TF over GST control)"
same,binding signal,ETV2,"1.25 fold enrichment (6-mer frequency, TF over GST control)"
same,binding signal,ELF3,"1.39 fold enrichment (6-mer frequency, TF over GST control)"
same,binding signal,CRX,"1.43 fold enrichment (6-mer frequency, TF over GST control)"
same,binding signal,ETV1,"1.3 fold enrichment (6-mer frequency, TF over GST control)"
same,binding signal,ERF,"1.62 fold enrichment (6-mer frequency, TF over GST control)"
same,binding signal,ETV3L,"1.31 fold enrichment (6-mer frequency, TF over GST control)"
same,binding signal,ETS2,"1.45 fold enrichment (6-mer frequency, TF over GST control)"
same,binding signal,SPDEF,"1.46 fold enrichment (6-mer frequency, TF over GST control)"
same,binding signal,ETV7,"1.44 fold enrichment (6-mer frequency, TF over GST control)"
same,binding signal,ELF5,"1.28 fold enrichment (6-mer frequency, TF over GST control)"
same,binding signal,ETV3,"1.24 fold enrichment (6-mer frequency, TF over GST control)"
same,binding signal,ETV6,"1.46 fold enrichment (6-mer frequency, TF over GST control)"
